HEK293 viab = GF-AFC viability counterscreen for inhibitors of alpha-synuclein gene (SNCA) expression | HEK-293-SNCA-luc viability, GF-AFC fluorescence, 24 h | Potency, µM (doses to about 57.1 µM), hits mostly cytotoxic | actives 0.12% (n = 150,000); note: nearly all actives have a fitted effect of over 30% in size
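HEK-293-SNCA-luc cells (1500/well) plated 24 h, then exposed 24 h to a dilution series; GF-AFC added 30 min at 37C, fluorescence 405/540 nm; normalised to medium-only and DMSO wells, Hill fit.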
KDM5B inh = Primary screen for KDM5B Histone Demethylases FDH-coupled qHTS | Lysine-specific demethylase 5B (Homo sapiens), Q9UGL1 | KDM5B demethylase, FDH-coupled NADH fluorescence (FDH is formaldehyde dehydrogenase) | Potency, µM (highest dose often 57.7 µM), usual class: inhibitors | actives 2.6% (n = 220,000); note: nearly all actives have a fitted effect of over 70% in size
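Measured: NADH fluorescence change, 30 min, RT. System: KDM5BΔAP 200 nM final, H3K4me3 peptide, α-KG, Fe(II), ascorbate, NAD⁺ plus FDH, pH 7.5 HEPES. Compounds: titrated, 10 min pre-incubation with enzyme.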
SNCA expr inh = Primary qHTS assay for inhibitors of alpha-synuclein gene (SNCA) expression | HEK-293 SNCA-luciferase knock-in, luminescence, 24 h | Potency, µM (titrated, usually from 57.2 µM), hits mostly inhibitors | actives 0.17% (n = 140,000) | AID 1671194, 2021; note: nearly all actives have a fitted effect of over 45% in size
IP6K1 inh = Primary qHTS assay for small molecule inhibitors of Inositol hexaphosphate kinase 1 (IP6K1); Inositol hexakisphosphate kinase 1 (Homo sapiens), Q92551; AID 1645851, 2021; activity change, % (series mostly up to about 58 µM); IP6K1 kinase, ADP-Glo luminescence, 2 h; stronger effect = lower value; actives 0.81% (n = 140,000); in the data active = activity change below about -25%
Target sequence (Q92551 whole entry, looked up): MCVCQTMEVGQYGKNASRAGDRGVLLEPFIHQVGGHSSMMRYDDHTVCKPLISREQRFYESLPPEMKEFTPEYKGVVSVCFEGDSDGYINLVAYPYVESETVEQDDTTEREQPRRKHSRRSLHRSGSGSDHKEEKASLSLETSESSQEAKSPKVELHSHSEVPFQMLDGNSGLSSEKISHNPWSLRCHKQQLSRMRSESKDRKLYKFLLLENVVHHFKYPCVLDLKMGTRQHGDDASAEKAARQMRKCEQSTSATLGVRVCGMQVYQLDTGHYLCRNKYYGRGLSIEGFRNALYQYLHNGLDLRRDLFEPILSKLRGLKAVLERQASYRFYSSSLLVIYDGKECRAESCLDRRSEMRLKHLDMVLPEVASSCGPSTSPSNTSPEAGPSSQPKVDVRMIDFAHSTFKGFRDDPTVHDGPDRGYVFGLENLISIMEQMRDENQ
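ADP-Glo luminescence measures ADP made by human IP6K1 during a 2 h RT reaction with ATP/IP6 (mix at 1.3 mM/130 uM); top library doses 57.5 and 19.1 uM final.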
Hits are given with their value; – = inactive; ? = inconclusive; · = no result given; [ ] = dose if it differs, or a comment. Sampled rows, rich in hits. Any-hit rate of the full collection: about 3%. Unless noted, calls come from the whole dose curve; as a rule, active = well fitted curve in the direction sought with a large enough effect; inconclusive = small, poorly fitted or top-dose-only effect, or another doubt; inactive = no such curve, though single readings can be large; an effect the other way counts as inactive or inconclusive.

SMILES	HEK293 viab	KDM5B inh	SNCA expr inh	IP6K1 inh
CCn1c2ccccc2c2cc(CN3CCN(Cc4ccc(Cl)cc4)CC3)ccc21	–	?	?	–
COCc1ccc2c(c1)c(OC(C)(C)C(=O)NC1CCC(O)CC1)nn2CCC(C)C (stereo not drawn)	–	32µM	?	–
Cc1nc2ccccc2nc1CN1C(=O)NC2(CCCCCC2)C1=O	·	–	·	·
Cc1ccccc1NC(=O)CCNc1c(-c2ccc(F)cc2)nc2cnccn12	–	25µM	–	–
CC(C)N(CC1CC1)C(=O)CC1COc2ccc(C(=O)N(C)C)cc2N1C (stereo not drawn)	–	?	–	–
Cc1ccccc1NC(=O)N1CCC(N2CCCC(C(=O)N3CCCC3)C2)CC1 (stereo not drawn)	–	22.4µM	–	–
CCc1noc(-c2cccn3c(CNC(=O)Cc4ccccc4C)nnc23)n1	–	25µM	–	–
O=C1CC2(CCN(C(=O)c3ccccc3F)CC2)Oc2ccccc21	–	25µM	–	–
O=C(NCc1cccnc1)c1nc(-c2ccc(Cl)nc2)c2ccccn12	–	89µM	–	–
CCN(CC)C(=O)c1sc2c(c1C)c(=O)n(Cc1ccccc1)c(=O)n2CC(=O)Nc1ccc(OC)cc1	–	–	–	–
CC1=C[C@@H](CNC(=O)c2ccccn2)[C@H](C(C)C)C[C@H]1CC(=O)N1CCCC1	?	–	?	–
COc1nccnc1NC1CCN(C(=O)NC2CCCC2)CC1	–	28µM	–	–
O=C1c2cnc(-c3ccoc3)nc2OCCN1Cc1ccc(F)cc1F	–	35.5µM	–	–
O=C(NC(NCc1cccnc1)(C(F)(F)F)C(F)(F)F)c1cccnc1	·	–	·	·
CCN(CC)CC(=O)N1CCC(C(=O)Nc2ccc(-c3nc4ccccc4o3)cc2)CC1	–	28µM	–	–
CNc1ccc(OC2CCN(C(=O)COC)CC2)nc1	–	28µM	–	–
COCCN1Cc2ccc(NCc3ccccc3)nc2C(C)(C(=O)Nc2ccccc2)C1 (stereo not drawn)	?	?	?	–
c1cc(-c2ccnc3nc(CCC4CCCC4)nn23)ccn1	–	28µM	–	–
COc1ccc(C(=O)N[C@H]2COC[C@H]2Cc2cc(C)no2)c(F)c1F	–	?	–	–
CCCn1cc2c3c(cccc31)CN(C(=O)c1cccc(C#N)c1)CC2	–	?	–	–
CC(=O)N1C[C@H](NC(=O)c2cc3c(n(C)c2=O)CCCC3)[C@@H](C2CC2)C1	–	28.2µM	–	–
Cc1ccc(C#N)c(N2CCCC(c3nnc(Cn4cccn4)n3C)C2)n1 (stereo not drawn)	–	28.2µM	–	–
O=C(NCC1CC1)c1ccc2nccn2c1	–	·	–	–
Cc1ccc(Nc2ccnc(N3CCCN(C(=O)NC4CCCC4)C3)n2)cc1	–[12.5 µM]	·	–	–
O=C(Cn1nc(-c2ccccc2)c2ccccc2c1=O)Nc1cccc(C(F)(F)F)c1	·	–	·	·
SMILES	HEK293 viab	KDM5B inh	SNCA expr inh	IP6K1 inh
Cc1cccc2ncc(C(=O)N3CC[C@H](CO)[C@@H](O)C3)c(=O)n12	–	22µM	–	–
CNC(=O)c1cc(-c2ccc(N3CCOCC3)cc2)cc2c1OCCN2Cc1cccnc1	–	–	–	–
Cc1ccc(C(=O)O)cc1-c1ccc(/C=C(/C#N)c2nc3ccccc3[nH]2)o1	·	–	·	·
O=C1NC2(CCN([S+](=O)([O-])c3cccc(C(F)(F)F)c3)C2)COc2ccccc21 (stereo not drawn)	–	–	–	–
COC(=O)CNC(=O)c1cc(C(C)(C)C)nc2c1cnn2C	–	89.1µM	–	–
COc1ccc(CN2CCn3c(nn(-c4ccc(F)cc4F)c3=O)C2)cc1	–	22µM	–	–
CCOc1ccccc1-c1nc(-c2nnn3c2COC(c2ccccc2Cl)C3)no1 (stereo not drawn)	–	28µM	–	–
CCn1c(CO)nnc1C1CC(NC(=O)c2[nH]c3ccc(OC)cc3c2C)C1 (stereo not drawn)	–	28µM	–	–
COc1ccccc1-c1nnc([C@H]2CCN(Cc3ccccc3O)C2)o1	–	?	–	–
Cc1ccc2c(c1)SC(C(=O)Nc1ccc(C)c(S(N)(=O)=O)c1)C2 (stereo not drawn)	·	–	·	·
Cc1cn2nc(C(=O)Nc3ccc(Cl)cc3C)cc2c(N(C)Cc2ccccc2)n1	–	–	–	–
O=C(NCc1ccsc1)c1nc(-c2ccc(Cl)cc2)c2cnccn12	–	–	–	–
COc1cc(F)ccc1-c1cc(C(=O)NCc2c(C)cc(C)[nH]c2=O)c2c(c1)ncn2C	–	?	?	–
O=C(NC1CC(c2cc(NCCO)ncn2)C1)c1cc2ccccc2[nH]1 (stereo not drawn)	–	28.2µM	–	–
CCOc1cc(C2C(C(=O)OC)=C(C)NC3=C2C(=O)c2ccccc23)c(Br)cc1OC (stereo not drawn)	–	?	–	–
Cc1ccc(CN(C)C(=O)c2cc(-c3cccnc3)nc3ccccc23)o1	·	–	·	·
Cc1nnc2n1CCC(NC(=O)c1ccc3cc[nH]c3c1)CC2 (stereo not drawn)	–	28µM	–	–
O=C(Nc1ccc(Cl)cc1)c1nc2c(o1)CCN(CC1CC1)CC2	–	–	–	–
CCc1ccc(CN(C)S(=O)(=O)c2cccc(Br)c2)cc1	·	–	·	·
COc1ccc(-c2nc(C)nc3c2CCC3)c2ccc(C)nc12	–	28µM	–	–
CCNC(=O)c1cc(NC(=O)CC)cc2nc(C)ccc12	–	20µM	–	–
N#Cc1cccc(-c2cn3c(n2)N(C(=O)c2cccnc2)CCC3)c1	–	35µM	–	–
COc1cccc2sc(NC(=O)c3ccc4c(c3)OCCN(C3CCC3)C4)nc12	?	35µM	?	–
O=C(NC1CCN(c2nc3ncccc3o2)CC1)c1cccc(Cl)c1	?	28µM	–	–
COc1ccc(Cc2nc3nccc(-c4ccccc4)n3n2)cc1	–	–	–	–
SMILES	HEK293 viab	KDM5B inh	SNCA expr inh	IP6K1 inh
O=C(NCc1cccc(Cl)c1)C1CCCN(c2ncnc3nc[nH]c23)C1 (stereo not drawn)	·	–	·	·
Cc1ccc(NC(=O)Nc2ccc(C)n(CC(=O)Nc3ccccc3)c2=O)cc1	–	?	–	–
O=C(NCc1nnc2c(-c3nc(C4CC4)no3)cccn12)c1cccc(Cl)c1	–	28µM	–	–
CC(C)(Oc1nn(CC2CCOCC2)c2ccccc12)C(=O)NCCc1cccnc1	–	?	–	–
COCCN1Cc2ccc(NCc3ccccc3)nc2C(C)(C(=O)Nc2cccnc2)C1 (stereo not drawn)	–	32µM	–	–
CC(C)Cc1noc(CSc2cc(C(N)=O)c3ccccc3n2)n1	·	–	·	·
NC(=O)NCCC(=O)N1CCc2onc(-c3cccc4ccccc34)c2C1	–	25µM	?	–
COc1ccc(-c2ccnc3nc(CC(C)C)nn23)cc1OC	–	28µM	–	–
CCc1ccc(C(=O)NCCOC)o1	·	–	·	·
